# Tests used:
# [1] = biological target: T1, Aspartate--tRNA(Asp/Asn) ligase (Mycobacterium tuberculosis (strain ATCC 25618 / H37Rv)) (UniProt P9WFW3); assay: Assay for Asp RNA synthetase-1 from Mycobacterium tuberculosis; format: functional; parameters: scale not given: direction of the effect not stated beside the values; conditions: 30 µM; further: in the data most compounds retested in dose-response had high values
# T1 sequence (whole entry): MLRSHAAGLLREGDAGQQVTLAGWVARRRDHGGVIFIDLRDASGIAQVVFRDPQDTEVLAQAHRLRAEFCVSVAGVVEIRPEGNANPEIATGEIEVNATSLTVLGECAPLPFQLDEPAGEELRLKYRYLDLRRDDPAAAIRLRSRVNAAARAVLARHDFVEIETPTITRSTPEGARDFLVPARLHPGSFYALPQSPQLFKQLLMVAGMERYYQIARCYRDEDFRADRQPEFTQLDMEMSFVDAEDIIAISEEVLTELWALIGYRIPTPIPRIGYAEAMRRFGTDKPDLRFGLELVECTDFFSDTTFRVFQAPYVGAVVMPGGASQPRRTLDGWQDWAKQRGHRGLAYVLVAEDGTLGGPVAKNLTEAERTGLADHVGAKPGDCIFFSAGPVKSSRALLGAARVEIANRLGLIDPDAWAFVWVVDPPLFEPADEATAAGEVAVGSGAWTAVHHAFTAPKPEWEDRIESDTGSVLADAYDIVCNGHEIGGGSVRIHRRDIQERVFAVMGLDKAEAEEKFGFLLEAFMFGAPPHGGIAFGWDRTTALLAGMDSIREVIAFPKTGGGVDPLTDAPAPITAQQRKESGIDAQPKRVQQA
# [2] = biological target: Shiga toxin 2 (Escherichia coli O157:H7) (UniProt P09385+P09386); assay: E. coli 0.157:H7 Shiga Toxin SOP - stx2 screening assay; format: functional; parameters: scale not given: direction of the effect not stated beside the values; conditions: 30 µM
smiles,measurement,setting,value
CCOCCN1CCN(Cc2nnc(C3CC3)o2)CC1CC (stereo not drawn),Percent Effect,[1],1.06%
same,Percent Effect,[2],-12.2%
Cn1cnc2c1C(COCC1CCOCC1)CN(C1CCOCC1)C2 (stereo not drawn),Percent Effect,[1],3.46%
same,Percent Effect,[2],-20.2%
CCn1ccnc1CNCC1CCCN1c1cc(NC)ncn1 (stereo not drawn),Percent Effect,[1],1.78%
same,Percent Effect,[2],-12.7%
Cn1nc2c(cc1=O)CN(Cc1nnc(C3CC3)o1)CC2,Percent Effect,[1],47.1%
same,Percent Effect,[2],-53.6%
O=C(Cc1ccc2c(c1)CCC2)NCCNc1ncccn1,Percent Effect,[1],-1.71%
same,Percent Effect,[2],7.96%
COc1ccccc1OCC(=O)NS(=O)(=O)c1cc(F)ccc1F,Percent Effect,[1],0.145%
same,Percent Effect,[2],-7.87%
c1ccc(-c2nc(CN3CCCC3Cn3cncn3)cs2)cc1 (stereo not drawn),Percent Effect,[1],0.143%
same,Percent Effect,[2],5.25%
O=C(CS(=O)(=O)CC1CCCCC1)NC1CCCCNC1=O (stereo not drawn),Percent Effect,[1],-4.37%
same,Percent Effect,[2],-23%
O=C(c1cc(=O)[nH]c(=O)[nH]1)N1CCCCC1c1ccc(F)cc1 (stereo not drawn),Percent Effect,[1],0.947%
same,Percent Effect,[2],-12.6%
Cc1cccc(C(=O)N2CCC(Cc3cnc4[nH]ccc4c3)CC2)n1,Percent Effect,[1],4.87%
same,Percent Effect,[2],5.08%
Cc1occc1C(=O)N1CCCC2(CCN(CCN3CCCC3)C2=O)C1 (stereo not drawn),Percent Effect,[1],1.84%
same,Percent Effect,[2],-29.2%
CN(C)C(=O)[C@@H]1CCO[C@@H]2CCN(CCc3ccccc3)C[C@@H]21,Percent Effect,[1],-3.08%
same,Percent Effect,[2],1.17%
CN1N=C(C(=O)N2CCCC(CCc3c(F)cccc3F)C2)CCC1=O (stereo not drawn),Percent Effect,[1],-2.6%
same,Percent Effect,[2],9.43%
COc1ccc(C(C(=O)O)N2CCCN(C3CCCCC3)CC2)cn1 (stereo not drawn),Percent Effect,[1],2.16%
same,Percent Effect,[2],0.0125%
COc1ccccc1CNC(=O)Cn1ncc2c1c(C)nn2C,Percent Effect,[1],-0.668%
same,Percent Effect,[2],-20.2%
Cc1noc(C2CCN(C(=O)CN(C)c3ccc(Cl)cn3)CC2)n1,Percent Effect,[1],-1.59%
same,Percent Effect,[2],-21.6%
O=C(NCC(Cc1cccc(F)c1)N1CCCC1=O)c1cnccn1 (stereo not drawn),Percent Effect,[1],-5.12%
same,Percent Effect,[2],-15.9%
CN1CC(c2ccccc2)CC12CCN(C(=O)c1ccc(F)cc1)CC2 (stereo not drawn),Percent Effect,[1],-1.84%
same,Percent Effect,[2],11.8%
Cc1ccc2c(n1)N(CCn1cccn1)CCN(C(=O)CC1CC1)C2,Percent Effect,[1],-3.03%
same,Percent Effect,[2],2.2%
